The record followed here is paper PMC12136788.

Numbering of substitutions follows the chain as printed. The full ranking holds about 24,000 sequences; the median of “enrichment r” is about 0.99, and the highest 2% start at about 3.7. Only a selection was taken, and the highest values are over-represented in it overall.

Sequences and labels used below:
T1: UNK ZnF1-3 (human, UniProt Q9C0B0 31-174)
T1 sequence: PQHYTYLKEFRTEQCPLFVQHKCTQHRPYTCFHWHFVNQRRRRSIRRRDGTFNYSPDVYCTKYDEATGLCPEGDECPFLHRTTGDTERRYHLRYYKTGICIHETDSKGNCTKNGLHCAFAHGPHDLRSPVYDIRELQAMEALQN

B1: chrX:98862621:98862622:+_ENSMUSG00000034160_ENSMUST00000044475|mus_hu|mus_mus_mus_hu_False|18_68 (ssRNA)
RNA: GGGAGUUCUACAGUCCGACGAUCCUGCAUCUCCUUUAGAGUGUUUCCCAUAUUAGAGUAGGCAUCAGCAAAUGUAGGACUGAUUCGAAUAGCCUCCUUAUAAUGCAUCAGAGCUUCCUGCAGCUUGCCCUGCUGCUGCAGUACCAACAGAGGAUUGAGCAUCA
B2: chr4:43703020:43703021:+_ENSMUSG00000078716_ENSMUST00000107866|mus_mus|FALSE|FALSE (ssRNA)
RNA: GGGAGUUCUACAGUCCGACGAUCCACACUGCCAGCAAUGAGCAUGUGCCAAAUGCUGUGAAUGUAGAAGUAGUUGUCCCGAGUCUCCACGAAAGCAUACAGUAGAACGGCACUGCCAGCAAUCAGGCUGCCGGGACACAGGUACAACAGAGGAUUGAGCAUCA
B3: chr2:130910683:130910684:-_ENSG00000136699_ENST00000351288|hu_hu|motif|central (ssRNA)
RNA: GGGAGUUCUACAGUCCGACGAUCGGAACACAGAGCCGCCAUCUGUCCUGCAAAUCUGUGGUUGAUGGCAGACGACAGCCGGAAGAGUGUGCGGACCAAGCUGGCGAUCUCAUAGCUCCGGAUGGGCUGCAGCUCCGGGUCCCCCAACAGAGGAUUGAGCAUCA
B4: chr17:56552419:56552420:-_ENSMUSG00000013236_ENSMUST00000086828|mus_mus|mus_mus_mus_hu_False|18_48 (ssRNA)
RNA: GGGAGUUCUACAGUCCGACGAUCAAAAAAUACACUAUUUAAAAAAAAUGAAAUGUCACGGGAUACAGUUACACUGAGAGUUUUAAAAAAAAAUAAGAUUCUGGUCCCAGCCCAGUGGCAGGCAGGGGCAGAGCGGGGAGGAGCCAACAGAGGAUUGAGCAUCA
B5: chr5:145543945:145543946:-_ENSG00000133706_ENST00000545646|hu_hu|hu_hu_hu_mus_True|38_98 (ssRNA)
RNA: GGGAGUUCUACAGUCCGACGAUCCUGAACGGCCAGUGGCGGGAAAUAAUCAAGCCAGUGCUCUGCUUCAGAAAACUUCACUAUGUCGUCAUCAGAGAGGCCAAGGGAUUUCAUAAUGUCCCACUGGUACUUAGAAGAUCCUGCCAACAGAGGAUUGAGCAUCA
B6: chr17:56552419:56552420:-_ENSMUSG00000013236_ENSMUST00000086828|mus_mus|mus_mus_mus_hu_False|1_18 (ssRNA)
RNA: B4 RNA with A88G, A92G, U93C, A94U, A95G, A138C, G139A, C143G
B7: chr17:56552419:56552420:-_ENSMUSG00000013236_ENSMUST00000086828|mus_mus|mus_mus_mus_hu_False|18_18 (ssRNA)
RNA: B4 RNA with A88G, A92G, U93C, A94U, A95G
B8: chr17:56552419:56552420:-_ENSMUSG00000013236_ENSMUST00000086828|mus_mus|mus_mus_mus_hu_False|18_98 (ssRNA)
RNA: B4 RNA with U38A, U39A, A88G, A92G, U93C, A94U, A95G
B9: chr17:56552419:56552420:-_ENSMUSG00000013236_ENSMUST00000086828|mus_mus|mus_mus_mus_hu_False|8_18 (ssRNA)
RNA: GGGAGUUCUACAGUCCGACGAUCAAAAAAUACACUAUUUAAAAAAAAUGAAAUGUCACGGGAUACAGUUACACUGAGAGUUUUAAAAGAAAGCUGGAUUCUGGUCCCAGCCCAGUGGCAGGCAGGGGAGUGCGGAAGAGGAGCCAACAGAGGAUUGAGCAUCA
B10: chr17:56552419:56552420:-_ENSMUSG00000013236_ENSMUST00000086828|mus_mus|mus_mus_mus_hu_False|18_58 (ssRNA)
RNA: B4 RNA with G77C, G79C, U81A, A88G, A92G, U93C, A94U, A95G
B11: 57396971_57397091_122_5pUTR_ENSMUSG00000021938_ENSMUST00000022507|mouse|control|control (ssRNA)
RNA: GGGAGUUCUACAGUCCGACGAUCGCUUCAGGUUUCCUCUUAACAUCAUCUUAGCAAGUUCGCUUGGGAUGCUGGAUGAGGCCUAGACGUCAAGGUACACACGUCUCCACAUGUAUCUAUGGAAACGAAGCAAGGAAAGCCAGGCAACAGAGGAUUGAGCAUCA
B12: 79664557_79664677_4134_CDS_ENSG00000146247_ENST00000275034|human|control|control (ssRNA)
RNA: GGGAGUUCUACAGUCCGACGAUCACGGAAAGGCUCUGAAUCUUCACAUUGAAAUAUGAGAUUUAACAAUUCUUCACACUGUUUCUUCCAUGCUUGAAUAUCGUAAGACUGGGCUCUAUUACGUAAUCUUCUUCUAGGCUGAUGCAACAGAGGAUUGAGCAUCA
B13: chr2:113333244:113333245:+_ENSG00000125630_ENST00000417433|hu_hu|FALSE|FALSE (ssRNA)
RNA: GGGAGUUCUACAGUCCGACGAUCAACAUCAAGUUAAACAACAUCCAGUUUCACUUUGAUGUUCAUAGCUGCCAGUUCAGCUACAAAAUACCGAAAAACAUAAGGCACAGAAACAGUAUCGAUAGUGUCACUGCGACUACACAGCAACAGAGGAUUGAGCAUCA
B14: chr5:128440902:128440903:+_ENSG00000066583_ENST00000173527|hu_mus|hu_hu_hu_mus_True|88_98 (ssRNA)
RNA: GGGAGUUCUACAGUCCGACGAUCUUGAACGGUGCUGCCAAGACCUUUAGGGUAUUGUUCCGUUAUGAUAACUGGAAUCCCUAAGAUCCGAGCUCCUUGCAACAGUCUCUGUCCCACACUAAUGAUGUCCCCAAAGUAUUUGAUCAACAGAGGAUUGAGCAUCA
B15: chr2:9725471:9725472:-_ENSG00000134308_ENST00000238081|hu_hu|FALSE|FALSE (ssRNA)
RNA: GGGAGUUCUACAGUCCGACGAUCUGCCGCAUCACAUUCUUCUCCUGCACUGUCUGAUGUCCAAAGUGUUAGGUUGUCUCUAAGCAACUGCAUGAUGAGGGUGCUGUCUUUGUAUGAGUCUUCAUUCAGUGUAUCAAGUUCAGCCAACAGAGGAUUGAGCAUCA
B16: 27821128_27827609_1759_CDS_ENSMUSG00000022263_ENSMUST00000090247|mouse|control|control (ssRNA)
RNA: GGGAGUUCUACAGUCCGACGAUCGCCCUGGUGAUGAUGAAUGGCGUCUUCCAGGUCCUGCAGCUCCGAGGGAAGGUCUACUUCACCACAGGCCUUACACCACGAGUCCACGUUGCUCAUGUACUUCUCAGCCUUCUGGUGAAACAACAGAGGAUUGAGCAUCA

The assay addresses T1, UNK ZnF1-3. In words: nsRBNS (natural sequence RNA bind-n-seq); RBNS binding buffer (assumed for nsRBNS): 25 mM Tris pH 7.5, 150 mM KCl, 3 mM MgCl2, 0.01% Triton X-100, 500 ug/ml BSA, 20 U/ml SUPERase-In, 4 C; UNK is unkempt and MSI1 is Musashi-1; names of the RNAs are library labels; protein concentration not given here; high values mean tight binding.
B1 had a binding signal of 1.07 enrichment R.

The molecule B2 registered a binding signal of 0.899 enrichment R.

Take B3: the binding signal amounted to 0.907 enrichment R.

The molecule B4 gave a binding signal of 7.31 enrichment R.

On to B5, for which the binding signal was 1.21 enrichment R.

B6 had a binding signal of 3.35 enrichment R.

B7 returned a binding signal of 3.38 enrichment R.

B8 showed a binding signal of 6.3 enrichment R.

Molecule B9 showed a binding signal of 3.69 enrichment R.

In turn, B10 returned a binding signal of 5.2 enrichment R.

Regarding B11, the binding signal was 0.72 enrichment R.

B12: the binding signal amounted to 1.11 enrichment R.

Take B13: the binding signal was 0.877 enrichment R.

As to B14, the binding signal turned out to be 0.627 enrichment R.

The molecule B15 returned a binding signal of 0.929 enrichment R.

B16 had a binding signal of 0.482 enrichment R.
